Some test systems named below: HCT-15 colon; HT29 colon; SNB-75 CNS; SNB-19 CNS; U251 CNS; PC-3 prostate; SK-MEL-5 melanoma; UACC-62 melanoma; LOX IMVI melanoma; SK-MEL-28 melanoma.
What all share (test): NCI-60 one-dose screen, 48 h (100 = growth as untreated, 0 = no growth, -100 = all killed)

Results on 9 compounds are retold here after PubChem BioAssay (NCI).

The structures appear in SMILES notation. Where “and” joins values, the source holds several entries; their conditions need not be identical. Equal entries are not always repeated. Compounds without any hit were thinned out: in the full panel of roughly 83,000, 20% have a hit.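 Step 1: grow cells in 96-well plates. Step 2: add test compound at a single concentration. Step 3: incubate 48 h. Step 4: record percent growth.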 Values without a mark were called inactive. Calls of active or inactive are those of the source. Rule for the calls: active = growth percent below 10; inactive = the rest.

With `CC(=O)OCC1OC([S-])C(OC(C)=O)C(OC(C)=O)C1OC(C)=O.[Au+].c1ccc(CN2[CH-]N(Cc3ccccc3)C(c3ccccc3)=C2c2ccccc2)cc1`, the growth with HCT-15 colon (4.75 µM) was -57.5% (active); in the experiment with HCT-15 colon (10 µM) it was -79.8% (active); with HT29 colon (4.75 µM), 0.406% (active); with HT29 colon (10 µM) it was 16.4%; with SNB-75 CNS (4.75 µM) it was 26.1%; in the experiment on SNB-75 CNS (10 µM), 3.87% (active). Besides, the growth is -49.9% (active) in the experiment on SNB-19 CNS (4.75 µM); -80.3% (active) in the experiment on SNB-19 CNS (10 µM); -72.4% (active) in the experiment with U251 CNS (4.75 µM); -84% (active) in the experiment with U251 CNS (10 µM); 4.86% (active) in the experiment on PC-3 prostate (4.75 µM); 9.73% (active) with PC-3 prostate (10 µM). For the same compound, the growth in the experiment on SK-MEL-5 melanoma (4.75 µM) was -50.5% (active); in the experiment with SK-MEL-5 melanoma (10 µM) it was 16.8%; in the experiment with UACC-62 melanoma (4.75 µM), -18.6% (active); with UACC-62 melanoma (10 µM), 3.54% (active); in the experiment with LOX IMVI melanoma (4.75 µM) it was -82.1% (active); in the experiment on LOX IMVI melanoma (10 µM), -86.2% (active). In addition, the growth in the experiment on SK-MEL-28 melanoma (4.75 µM) was 10%; in the experiment on SK-MEL-28 melanoma (10 µM) it was 20.2%.

Regarding `O=C(O)CCCc1ccc(N(CCCl)CCCl)cc1`, the growth with HCT-15 colon (10 µM) was 86.1% and 95.5%; in the experiment with HCT-15 colon (75 µM), 46.3%; in the experiment on HT29 colon (10 µM), 85.7% and 74.5%; with HT29 colon (75 µM) it was 45.2%; in the experiment on SNB-75 CNS (10 µM), 88.9% and 90.1%; in the experiment on SNB-75 CNS (75 µM) it was 3.53% (active). Moreover, the growth in the experiment on SNB-19 CNS (10 µM) is 102% and 95.9%; in the experiment with SNB-19 CNS (75 µM) it was 32.9%; in the experiment on U251 CNS (10 µM), 85.1% and 84%; with U251 CNS (75 µM), 30%; with PC-3 prostate (10 µM), 85.3% and 64.5%; in the experiment on PC-3 prostate (75 µM), 45.3%. In addition, the growth with SK-MEL-5 melanoma (10 µM) is 93% and 88.4%; in the experiment with SK-MEL-5 melanoma (75 µM), 38.6%; in the experiment with UACC-62 melanoma (10 µM), 82.7% and 78.8%; in the experiment on UACC-62 melanoma (75 µM), 28.6%; in the experiment with LOX IMVI melanoma (10 µM) it was 83.1% and 80.2%; in the experiment on LOX IMVI melanoma (75 µM) it was 26.7%. In addition, in the experiment on SK-MEL-28 melanoma (10 µM unless noted), the growth was 99.3%.

As to `ClC1OC(Cl)(Cl)C(Cl)(Cl)OC1(Cl)Cl` (centres undefined), the growth in the experiment with HCT-15 colon (10 µM unless noted) was 106%; in the experiment on HT29 colon (10 µM unless noted), 103%; with SNB-75 CNS (10 µM unless noted) it was 88.3%; in the experiment on SNB-19 CNS (10 µM unless noted) it was 112%; in the experiment on U251 CNS (10 µM unless noted) it was 103%; in the experiment on PC-3 prostate (10 µM unless noted) it was 104%. Further, the growth in the experiment on SK-MEL-5 melanoma (10 µM unless noted) was 100%; in the experiment with UACC-62 melanoma (10 µM unless noted), 104%; in the experiment on LOX IMVI melanoma (10 µM unless noted) it was 108%.

With `COC1C(O)CC(OC2CC(Oc3cc4cc5c(c(O)c4c(O)c3C)C(=O)[C@@H](OC3CC(OC4CC(OC6CC(C)(O)C(OC(C)=O)C(C)O6)C(O)C(C)O4)C(O)C(C)O3)[C@H]([C@H](OC)C(=O)[C@@H](O)[C@@H](C)O)C5)OC(C)C2OC(C)=O)OC1C` (some centres undefined), the growth was 1.5% (active) with HCT-15 colon (10 µM unless noted); -23.2% (active) in the experiment with HT29 colon (10 µM unless noted); -61.8% (active) in the experiment on SNB-75 CNS (10 µM unless noted); 5.7% (active) with SNB-19 CNS (10 µM unless noted); 4.79% (active) with U251 CNS (10 µM unless noted); -11.5% (active) in the experiment on PC-3 prostate (10 µM unless noted). Besides, the growth in the experiment on SK-MEL-5 melanoma (10 µM unless noted) is -93.8% (active); with UACC-62 melanoma (10 µM unless noted) it was -83% (active); in the experiment on LOX IMVI melanoma (10 µM unless noted), 3.81% (active).

In the case of `CCOP(=O)(NC)OCC`, the growth was 112% in the experiment with HCT-15 colon (10 µM unless noted); 109% in the experiment on HT29 colon (10 µM unless noted); 103% with SNB-75 CNS (10 µM unless noted); 102% in the experiment with SNB-19 CNS (10 µM unless noted); 107% in the experiment on U251 CNS (10 µM unless noted); 85.4% with PC-3 prostate (10 µM unless noted). Besides, the growth in the experiment with SK-MEL-5 melanoma (10 µM unless noted) was 100%; in the experiment on UACC-62 melanoma (10 µM unless noted) it was 108%; in the experiment on LOX IMVI melanoma (10 µM unless noted) it was 102%.

For the compound `CC[C@@H](C)C(=O)O[C@H]1[C@H](O)[C@H]2[C@@H](CN3C[C@@H](C)CC[C@H]3[C@@]2(C)O)[C@@H]2C[C@]34O[C@]5(O)[C@@H](OC(=O)[C@@](C)(O)CC)CC[C@@]3(C)[C@@H]5[C@@H](OC(C)=O)[C@@H](OC(C)=O)[C@H]4[C@@]21O`, the growth with HCT-15 colon (10 µM unless noted) was 109%; with HT29 colon (10 µM unless noted), 112%; with SNB-75 CNS (10 µM unless noted) it was 79.8%; in the experiment on SNB-19 CNS (10 µM unless noted), 100%; with U251 CNS (10 µM unless noted), 91.8%; in the experiment with PC-3 prostate (10 µM unless noted), 75.8%. For the same compound, the growth is 86.6% in the experiment with SK-MEL-5 melanoma (10 µM unless noted), 96.1% in the experiment on UACC-62 melanoma (10 µM unless noted), 92.8% in the experiment with LOX IMVI melanoma (10 µM unless noted) and 105% in the experiment on SK-MEL-28 melanoma (10 µM unless noted).

In the case of `C[C@]12CC[C@H](O)C[C@@H]1CC[C@@H]1[C@@H]2CC[C@]2(C)OC(=O)CC[C@@H]12`, the growth in the experiment with HCT-15 colon (10 µM unless noted) was 95.2%; in the experiment with HT29 colon (10 µM unless noted), 79.6%; with SNB-75 CNS (10 µM unless noted), 85.8%; with SNB-19 CNS (10 µM unless noted) it was 96.6%; in the experiment on U251 CNS (10 µM unless noted), 86.9%; with PC-3 prostate (10 µM unless noted), 92.5%. Moreover, the growth in the experiment on SK-MEL-5 melanoma (10 µM unless noted) is 101%; in the experiment on UACC-62 melanoma (10 µM unless noted), 93.5%; in the experiment with LOX IMVI melanoma (10 µM unless noted) it was 97.9%.

With `COc1cc2c(cc1OC)-c1c3c(cc4c1[C@@H](C2)N(C)CC4)OCO3`, the growth is 29% in the experiment with HCT-15 colon (10 µM unless noted); 29% in the experiment on HT29 colon (10 µM unless noted); 57.9% with SNB-75 CNS (10 µM unless noted); 48.4% in the experiment with SNB-19 CNS (10 µM unless noted); 39.3% in the experiment with U251 CNS (10 µM unless noted); 39.8% in the experiment on PC-3 prostate (10 µM unless noted). Further, the growth in the experiment with SK-MEL-5 melanoma (10 µM unless noted) was 57.9%; in the experiment on UACC-62 melanoma (10 µM unless noted) it was 45.2%; in the experiment on LOX IMVI melanoma (10 µM unless noted), 26.2%.

In the case of `CC[C@H](C)[C@H](NC(=O)C12CC(NC)(C1)C2)C(=O)N(C)[C@H](C[C@@H](OC(C)=O)c1nc(C(=O)N[C@@H](Cc2ccccc2)C[C@H](C)C(=O)OC)cs1)C(C)C`, the growth in the experiment with HCT-15 colon (10 µM unless noted) is 18.4%; with HT29 colon (10 µM unless noted) it was -4.54% (active); in the experiment on SNB-75 CNS (10 µM unless noted), 23.5%; with SNB-19 CNS (10 µM unless noted), 33.5%; in the experiment on U251 CNS (10 µM unless noted), 12.7%; with PC-3 prostate (10 µM unless noted), 23.6%. For the same compound, the growth with SK-MEL-5 melanoma (10 µM unless noted) is -31.7% (active); in the experiment with UACC-62 melanoma (10 µM unless noted), 45%; in the experiment on LOX IMVI melanoma (10 µM unless noted), 5.36% (active); with SK-MEL-28 melanoma (10 µM unless noted), 53.4%.
